The values that follow come from ChEMBL document CHEMBL4296182, “CO-ADD screening of NIH NCI Diversity Set V”.

One may read the Inhibition as the relative decrease from the control value, in per cent.

Each structure is given as a SMILES string. For part of these data: Potency and affinity values are given separately.

The test system of one experiment is Staphylococcus aureus. Description: Antibacterial activity against Staphylococcus aureus MRSA ATCC 43300 (CO-ADD:GP_020); MIC in CAMBH media using NBS plates, by Resazurin F(560/590). The conditions noted are these: Concentration 20 uM, ASSAY_TEST Inhibition of Bacterial Growth, detection method Resazurin, Fluorescence (ex560/em590), MEDIA CAMHB, plate type 384well, CORNING #3640, time 18 hr. The class given is functional. On the technique in general: The colour change of resazurin is a common sign of viable cells or microbes.

A further experiment relates to Acinetobacter baumannii. Kind of experiment: Antibacterial activity against Acinetobacter baumannii ATCC 19606 (CO-ADD:GN_034); MIC in CAMBH media using NBS plates, by Resazurin F(560/590). The class given is functional. The conditions noted are these: Concentration 20 uM, ASSAY_TEST Inhibition of Bacterial Growth, detection method Resazurin, Fluorescence (ex560/em590), MEDIA CAMHB, plate type 384well, CORNING #3640, time 18 hr.

The subject of another experiment is Escherichia coli. Kind of experiment: Antibacterial activity against Escherichia coli ATCC 25922 (CO-ADD:GN_001); MIC in CAMBH media using NBS plates, by Resazurin F(560/590). It is filed as functional. Conditions: Concentration 20 uM, ASSAY_TEST Inhibition of Bacterial Growth, detection method Resazurin, Fluorescence (ex560/em590), MEDIA CAMHB, plate type 384well, CORNING #3640, time 18 hr.

Another experiment concerns Klebsiella pneumoniae. Conditions: Concentration 20 uM; ASSAY_TEST Inhibition of Bacterial Growth; detection method Absorption (OD600); MEDIA CAMHB; plate type 384well; NBS; CORNING #3640; time 18 hr.
The next experiment relates to Candida albicans. Conditions: 20 µM.
The next experiment concerns Cryptococcus neoformans. Conditions: Concentration 20 uM; ASSAY_TEST Inhibition of Fungal Growth; detection method Resazurin; Absorption (OD600-OD570); plate type 384well; NBS; CORNING #3640.

On to `Nc1n[nH]c(-c2ccccc2)n1`, for which the Inhibition was 11.8% in the experiment on Staphylococcus aureus; -13.69% with Acinetobacter baumannii; 16.83% with Escherichia coli; 8.63% with Klebsiella pneumoniae; -1.64% in the experiment on Candida albicans; -8.71% in the experiment on Cryptococcus neoformans.

With `Cc1cc2c(cc1C)N(C(=O)CCl)CC(=O)N2`, the Inhibition in the experiment on Staphylococcus aureus is -15.91%; with Acinetobacter baumannii it was -11.28%; in the experiment with Escherichia coli it was 5.03%; in the experiment on Klebsiella pneumoniae, 7.32%; in the experiment with Candida albicans, 2.46%; in the experiment on Cryptococcus neoformans, -7.55%.

Turning to `N#C/C(=C\c1c[nH]c2ccccc12)C(N)=O`, the Inhibition is 13.33% in the experiment with Staphylococcus aureus; 12.56% with Acinetobacter baumannii; 0.03% in the experiment with Escherichia coli; 10.43% in the experiment on Klebsiella pneumoniae; 4.53% in the experiment with Candida albicans; -10.69% in the experiment on Cryptococcus neoformans.

On to `NC(=O)c1nnsc1-c1ccc(-c2snnc2C(N)=O)cc1`, for which the Inhibition is 15.72% in the experiment on Staphylococcus aureus; 9.25% in the experiment with Acinetobacter baumannii; 9.34% with Escherichia coli; 2.92% with Klebsiella pneumoniae; -1.56% with Candida albicans; -13.62% in the experiment on Cryptococcus neoformans.

`Cc1cc(C)n2c(C)nnc2c1`: the Inhibition in the experiment with Staphylococcus aureus was -1.68%; in the experiment with Acinetobacter baumannii it was -10.08%; in the experiment on Escherichia coli, 5.69%; in the experiment with Klebsiella pneumoniae, 10.38%; in the experiment on Candida albicans, -0.15%; in the experiment with Cryptococcus neoformans, -3%.

For the molecule `CC(C)(C)CC(C)(C)N1CN=C(S)NC1`, the Inhibition in the experiment on Staphylococcus aureus was 14.76%; in the experiment with Acinetobacter baumannii it was 8.83%; in the experiment with Escherichia coli it was 1.22%; with Klebsiella pneumoniae it was 6.38%; in the experiment on Candida albicans it was 1.25%; with Cryptococcus neoformans, -7.67%.

For `Nc1nc(N)c(/N=N/c2ccc(S(N)(=O)=O)cc2)c(O)n1`, the Inhibition with Staphylococcus aureus is 11.8%; in the experiment with Acinetobacter baumannii, -8.6%; with Escherichia coli, -8.26%; in the experiment with Klebsiella pneumoniae, 23.84%; in the experiment on Candida albicans, 0.97%; in the experiment with Cryptococcus neoformans, -15.08%.

As to `CCNc1nn2ccccc2c1/C=C(/C#N)C(=O)OCC`, the Inhibition in the experiment on Staphylococcus aureus is 10.32%; in the experiment on Acinetobacter baumannii it was -16.65%; in the experiment on Escherichia coli, 7.73%; with Klebsiella pneumoniae it was 11.76%; with Candida albicans it was 8.75%; in the experiment on Cryptococcus neoformans it was -8.42%.

Take `O=C(Nc1ccc(Br)c2ccccc12)c1ccc2ccccc2c1O`: the Inhibition with Staphylococcus aureus is 0.57%; with Acinetobacter baumannii, -4.06%; with Escherichia coli, -4.98%; with Klebsiella pneumoniae it was 22.07%; with Candida albicans, 4.96%; with Cryptococcus neoformans it was 1.39%.

On to `Nc1nc(S)c2ncn(C3CCCC3)c2n1`, for which the Inhibition in the experiment on Staphylococcus aureus is 16.34%; with Acinetobacter baumannii, -8.37%; in the experiment with Escherichia coli, 6.43%; with Klebsiella pneumoniae, 18.77%; in the experiment with Candida albicans it was -3.88%; in the experiment with Cryptococcus neoformans, -14.08%.

Take `O=C(O)CSc1nc2ccccc2s1`: the Inhibition in the experiment with Staphylococcus aureus was 14.28%; with Acinetobacter baumannii, -9.51%; with Escherichia coli, 3.19%; with Klebsiella pneumoniae, 0.1%; in the experiment on Candida albicans, 13.9%; in the experiment with Cryptococcus neoformans, -12.74%.

Take `O=C(/C=C/c1ccccc1Cl)c1ccc(O)cc1`: the Inhibition in the experiment with Staphylococcus aureus is 3.85%; in the experiment on Acinetobacter baumannii, 0.76%; with Escherichia coli, -16.06%; in the experiment on Klebsiella pneumoniae it was 19.85%; with Candida albicans, 14.7%; in the experiment on Cryptococcus neoformans, 8.89%.

`CCC1(C(=O)OC)CCc2c(cc(OC)c3ccccc23)C1=O` (centres undefined): the Inhibition with Staphylococcus aureus is 5.5%; in the experiment with Acinetobacter baumannii, -17.62%; in the experiment on Escherichia coli, 8.82%; in the experiment on Klebsiella pneumoniae it was 8.69%; in the experiment with Candida albicans it was 3.67%; in the experiment with Cryptococcus neoformans, -10.67%.

For the molecule `COc1cc(NCc2ccccc2O)c2ncccc2c1`, the Inhibition in the experiment with Staphylococcus aureus is -0.91%; in the experiment on Acinetobacter baumannii, -6.99%; with Escherichia coli, 7.11%; in the experiment on Klebsiella pneumoniae it was 7.53%; in the experiment with Candida albicans, 4.54%; in the experiment on Cryptococcus neoformans, -12.51%.

Consider `CCCCCn1cnc2c(S)nc(N)nc21`, for which the Inhibition is 4.88% in the experiment with Staphylococcus aureus; -14.99% with Acinetobacter baumannii; 12.21% in the experiment on Escherichia coli; 5.23% with Klebsiella pneumoniae; 1.29% in the experiment on Candida albicans; -16.43% in the experiment with Cryptococcus neoformans.

For `CSc1nc(Cl)c(Br)c(Nc2cnc(O)nc2O)n1`, the Inhibition with Staphylococcus aureus is 5.42%; in the experiment on Acinetobacter baumannii it was 6.52%; with Escherichia coli, -1.71%; with Klebsiella pneumoniae, 4.64%; in the experiment with Candida albicans, -2.17%; in the experiment with Cryptococcus neoformans, 0.33%.

As to `C/C(=N\O)[C@H]1CC[C@H]2[C@@H]3CC[C@@H]4C/C(=N/O)CC[C@]4(C)[C@H]3[C@@](C)(O)C[C@]12C`, the Inhibition in the experiment with Staphylococcus aureus was 13.92%; in the experiment on Acinetobacter baumannii it was 2.13%; in the experiment on Escherichia coli, 6.69%; in the experiment on Klebsiella pneumoniae it was 4.28%; in the experiment on Candida albicans, 2.6%; with Cryptococcus neoformans, -11.49%.

As for `Sc1ncnc2c1ncn2C1CCCC1`, the Inhibition in the experiment on Staphylococcus aureus was 12.18%; in the experiment with Acinetobacter baumannii, -2.05%; in the experiment with Escherichia coli it was 10.82%; in the experiment on Klebsiella pneumoniae it was 10.23%; with Candida albicans it was 3.52%; in the experiment on Cryptococcus neoformans, -6.41%.

On to `c1ccc2c(c1)nnn2-c1ccncc1`, for which the Inhibition in the experiment on Staphylococcus aureus was -3.68%; in the experiment on Acinetobacter baumannii, -2.01%; in the experiment with Escherichia coli, -7.33%; with Klebsiella pneumoniae, 4.04%; in the experiment with Candida albicans, 1.59%; in the experiment with Cryptococcus neoformans it was -7.26%.
